According to PubChem BioAssay (NCI):
Compounds without any hit were thinned out: in the full panel of roughly 79,000, 15% have a hit. Unmarked numbers belong to inactive results. Calls of active or inactive are those of the source. Cut-off read from the data, not from the text of the source: active = growth inhibition above about 70%; inactive = the rest.

What was measured:
[1] = NCI Yeast Anticancer Drug Screen. Data for the rad50 strain (AID 155);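 note: 0% = growth of vehicle-only cultures of the same strain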; settings: S. cerevisiae rad50 strain growth inhibition, stronger effect = higher value
Procedure, shortened: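 Cells are treated with compound, grown, and their growth is then scored against vehicle-only cultures of the same repair-deficient yeast strain.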

[2] = NCI Yeast Anticancer Drug Screen. Data for the mec2-1 strain (AID 157); settings: S. cerevisiae mec2-1 strain, stronger effect = higher value
Procedure, shortened: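 Compounds were applied to mec2-1 yeast cells. Their growth was then compared with that of vehicle-treated cultures to give growth inhibition.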

[3] = NCI Yeast Anticancer Drug Screen. Data for the sgs1 mgt1 strain (AID 161);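 note: 0% = growth of cultures given vehicle only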; settings: S. cerevisiae sgs1 mgt1 strain, stronger effect = higher value
Procedure, shortened: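 Compounds are added to genetically altered yeast, and growth is compared with cultures given vehicle alone to give percent inhibition.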

[4] = NCI Yeast Anticancer Drug Screen. Data for the cln2 rad14 strain (AID 165);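 note: 0% = growth equal to vehicle treated cultures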; settings: S. cerevisiae cln2 rad14 strain, stronger effect = higher value
Procedure, shortened: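 Strain: cln2 rad14 yeast, altered in cell cycle control and DNA damage repair. Read-out: growth inhibition vs vehicle.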

[5] = NCI Yeast Anticancer Drug Screen. Data for the bub3 strain (AID 167); settings: S. cerevisiae bub3 mutant strain, stronger effect = higher value
Procedure, shortened: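 Part of a panel of yeast mutants defective in DNA damage repair or cell cycle regulation. Each strain is grown with compound, and inhibition is calculated relative to solvent-treated cultures.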

[6] = NCI Yeast Anticancer Drug Screen. Data for the mlh1 rad18 strain (AID 175); settings: S. cerevisiae mlh1 rad18 strain growth inhibition, stronger effect = higher value
Procedure, shortened: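 A repair-deficient yeast strain is exposed to test compound, and growth is scored relative to vehicle-treated controls.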

[7] = at 5.0 µM (retest, dose inferred, filed as 0.5)
[8] = at 50.0 µM (retest, dose inferred, filed as 5.0)

SMILES	growth inhibition [1, 7]	growth inhibition [1, 8]	growth inhibition ([1]; at 50.0 µM)	growth inhibition [2, 7]	growth inhibition [2, 8]	growth inhibition ([2]; at 50.0 µM)	growth inhibition [3, 7]	growth inhibition [3, 8]	growth inhibition ([3]; at 50.0 µM)	growth inhibition [4, 7]	growth inhibition [4, 8]	growth inhibition ([4]; at 50.0 µM)	growth inhibition [5, 7]	growth inhibition [5, 8]	growth inhibition ([5]; at 50.0 µM)	growth inhibition [6, 7]	growth inhibition [6, 8]	growth inhibition ([6]; at 50.0 µM)
CCCCCC(C1SC(=S)NC1=O)C1SC(=S)NC1=O (configuration not stated)	1%	-3%	96.8% (active)	2%	1%	93.2% (active)	5%	6%	95% (active)	-1%	-1%	83% (active)	0%	0%	97.6% (active)	0%	3%	81.8% (active)
COC(=O)/C=C1/OC(c2ccccc2)=CC1=O	31%	31%	87.5% (active)	8%	8%	91.7% (active)	22%	22%	57%	-2%	-2%	70.3% (active)	0%	0%	85.8% (active)	9%	9%	86.2% (active)
O=C1OC(c2ccccc2)=N/C1=C\c1ccc(Oc2ccc(Cl)c(Cl)c2)cc1	8%	8%	69.4%	14%	14%	61.5%	0%	0%	74.8% (active)	-2%	-2%	46%	-1%	-1%	69.7%	-4%	-4%	52.4%
O=C(c1ccccc1)c1ccc(Br)cc1O	-3%	21%	57%	-9%	12%	21.9%	-4%	33%	31.8%	-5%	9%	28.1%	-12%	-11%	38.1%	1%	8%	68.8%
O[C@H]1c2cccn2-c2ccccc2S[C@H]1c1ccccc1	12%	99% (active)	98.8% (active)	-6%	99% (active)	98.8% (active)	3%	97% (active)	98.8% (active)	6%	99% (active)	98.8% (active)	10%	98% (active)	98.5% (active)	-4%	99% (active)	99% (active)
CC(C)(C)c1ccc(C(=O)n2c(=S)oc3ccc(Cl)cc32)cc1	50%	85% (active)	65%	44%	91% (active)	61.4%	46%	92% (active)	81.8% (active)	39%	73% (active)	39.5%	43%	64%	59.5%	51%	88% (active)	63%
O=[N+]([O-])/C(Br)=C\c1ccc([N+](=O)[O-])cc1	19%	99% (active)	99.4% (active)	4%	100% (active)	96.8% (active)	9%	100% (active)	99.6% (active)	17%	99% (active)	92% (active)	40%	99% (active)	94.9% (active)	54%	99% (active)	99.5% (active)
O=c1c(-c2ccccc2)coc2cc(O)ccc12	-14%	8%	60.6%	5%	23%	36.9%	-6%	16%	63.3%	-12%	-12%	18.1%	-25%	34%	75.8% (active)	-3%	12%	4.9%
CC1=C(C(=O)Nc2ccccc2)C(c2cc(Cl)cc(Cl)c2)C(C(=O)Nc2ccccc2)=C(C)N1	2%	2%	87% (active)	19%	19%	85.5% (active)	11%	11%	83% (active)	5%	5%	63.1%	-11%	-11%	63.4%	-4%	-4%	74.1% (active)
